# Screening data (PubChem)
# Mcl-1 Bim block: inhibitors of Bim peptide binding to Mcl-1, primary screen, biochemical, bead-based flow cytometry, multiplex; inhibition, % at 10 µM; AID 1009, 2008; Bim peptide-Mcl-1 binding; Induced myeloid leukemia cell differentiation protein Mcl-1 (Homo sapiens), Q07820; 190,000 tested, 0.1% active; in the data active means inhibition above about 40%;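 further: 0% = no compound tracer wells and 100% = peptide blocker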
# Target sequence (Q07820 whole entry, looked up): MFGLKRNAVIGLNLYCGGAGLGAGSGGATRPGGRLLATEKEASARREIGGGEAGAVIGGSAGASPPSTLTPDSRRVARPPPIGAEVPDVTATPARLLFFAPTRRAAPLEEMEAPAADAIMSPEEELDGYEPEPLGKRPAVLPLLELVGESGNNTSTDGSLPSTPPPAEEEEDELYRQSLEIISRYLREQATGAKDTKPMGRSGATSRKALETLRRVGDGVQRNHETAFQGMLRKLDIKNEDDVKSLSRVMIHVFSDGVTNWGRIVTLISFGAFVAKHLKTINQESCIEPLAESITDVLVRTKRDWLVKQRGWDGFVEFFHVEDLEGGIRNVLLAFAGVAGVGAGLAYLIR
# p47phox inh: p47phox/p22phox peptide binding inhibitors, primary screen, biochemical, uHTS, NADPH oxidase regulatory subunit; 220,000 tested, 0.53% active; fluorescence polarization, 2 h; inhibition, % at 24.7 µM; AID 1274, 2008; Neutrophil cytosol factor 1 (Homo sapiens), P14598;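 further: 0% = p47phox with labelled peptide and 100% = labelled peptide alone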
# 14-3-3 Bad inh: inhibitors of 14-3-3 zeta/Bad binding, primary screen, biochemical, TR-FRET, bovine 14-3-3 zeta; 220,000 tested, 0.71% active; TR-FRET 14-3-3zeta/Dy647-pBad peptide displacement, 1 h; AID 781, 2007; inhibition, % at 21.7 µM;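 active means inhibition above about 70%, limit read from the data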;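 further: 0% = full 14-3-3 plus peptide FRET controls and 100% = background without 14-3-3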
# Target sequence (P63103 whole entry, looked up): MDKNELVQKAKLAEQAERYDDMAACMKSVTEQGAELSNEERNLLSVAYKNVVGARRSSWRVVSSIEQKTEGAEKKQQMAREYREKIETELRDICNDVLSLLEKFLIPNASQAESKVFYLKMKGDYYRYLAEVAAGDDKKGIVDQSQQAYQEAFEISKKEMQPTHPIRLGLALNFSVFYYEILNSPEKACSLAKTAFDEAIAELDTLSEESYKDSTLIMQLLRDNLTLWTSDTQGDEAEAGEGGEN
# eIF4E 4G PPI: eIF4E–eIF4G protein interaction inhibitors, primary screen, biochemical, uHTS, TR-FRET, eIF4GI fragment. Eukaryotic translation initiation factor 4E (Mus musculus) + Eukaryotic translation …. TR-FRET eIF4E-eIF4GI(517-606) binding, 2 h. inhibition, % at 21.7 µM. 220,000 tested, 0.37% active. AID 782, 2007;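 further: 0% = full FRET control wells and 100% = background wells lacking eIF4GI fragment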
# Mcl1-Bid inh: Mcl-1/Bid binding inhibitors, primary screen, biochemical, TR-FRET, 1536-well; Induced myeloid leukemia cell differentiation protein Mcl-1 (Homo sapiens), Q07820; TR-FRET Mcl-1/Bid-Dy647 peptide binding; inhibition, % at 21.7 µM; 220,000 tested, 0.97% active;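 active means compounds that cut the binding signal by more than half at the single screening dose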;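 further: His-tagged Mcl-1 with europium anti-His antibody binding Bid BH3 peptide; 0% = Mcl-1 plus peptide wells and 100% = peptide-only wells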
# Mcl1 Noxa PPI: Mcl-1/Noxa binding inhibitors, primary screen, biochemical, TR-FRET, 1536-well. Induced myeloid leukemia cell differentiation protein Mcl-1 (Homo sapiens), Q07820. 220,000 tested, 1.5% active. TR-FRET Mcl-1/Noxa peptide binding, 2 h. inhibition, % at 21.7 µM;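 active means compounds that cut the protein-peptide binding signal by more than 50% relative to plate controls in a single-dose test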;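 further: His-tagged Mcl-1 with rhodamine Noxa BH3 peptide and terbium anti-His antibody; 0% = Mcl-1 plus Noxa peptide wells and 100% = peptide-only wells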
# * marks the source's active call; other numbers are inactive results; · = no result given. This is a sample that favours compounds with a hit; in the whole collection about 3.3% have one here.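 How the source made its calls, unless noted: active means inhibition above about 30% (limit read from the data); inactive means the rest.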
SMILES,Mcl-1 Bim block,p47phox inh,14-3-3 Bad inh,eIF4E 4G PPI,Mcl1-Bid inh,Mcl1 Noxa PPI
Cc1ccccc1CSc1nnc(-c2cnccn2)n1C,·,4,-3,-2,-16,13
Cc1[nH]c2ccccc2c1C(c1ccncc1)N1CCC(C)CC1 (centres undefined),-2,-3,-9,-1,-12,0
COc1ccc(NC(=O)CN2C(=O)C(C)Oc3ccccc32)cc1 (centres undefined),0,-1,-4,4,1,-2
CC(=O)c1ccc(NC(=O)Nc2ccc3c(c2)N(C)C(=O)CS3)cc1,-2,-17,3,6,-19,61*
COC(=O)c1c(NC(=O)c2cnccn2)sc2c1CCC2,0,-1,-1,-8,97*,14
O=C(COc1ccc(Cl)cc1Cl)Nc1c(-c2cccs2)nc2ccccn12,27,-17,51,-13,24,52*
CC1CCCCC1NC1=NCCCS1 (centres undefined),0,-1,-8,3,-9,10
S=c1[nH]nc(Cc2noc3ccccc23)n1-c1ccc(Cl)cc1,-4,-3,-5,-1,54*,16
CCN(CC)c1ccc(/C=N/N2CCN(Cc3ccccc3)CC2)cc1,-3,-29,5,7,-8,75*
CCCCCc1nc2c(c(=O)c3ccccc3n2C)c(=O)n1Cc1ccc(OC)cc1,·,-9,7,-2,-7,-12
Cc1ccc(-c2nn3c(C)nnc3s2)cc1NC(=O)c1ccc(-c2cccc(Cl)c2)o1,2,-111,-10,-46,-25,44
CN1C(=O)C(N=Nc2ccccc2C(=O)O)N(C)C1=S (centres undefined),-1,-22,-19,-2,53*,39
CC(C)Cn1c(N)c(C(=O)COC(=O)c2ccccc2F)c(=O)n(C)c1=O,-3,10,6,-2,1,-19
O=C(CNC(=O)c1ccc(F)cc1)N/N=C/c1cc(Br)ccc1OC(=O)/C=C/c1ccco1,·,-16,0,2,-1,59*
O=C(CCNc1ccc(Cl)cc1)c1cccs1,-4,-8,2,4,-83,10
Cc1cc(N=Cc2c(O)ccc3cc(Br)ccc23)no1,1,2,2,2,-23,84*
CS(=O)(=O)N(CC(=O)N1CCN(c2ccccc2)CC1)c1ccc(Cl)c(C(F)(F)F)c1,-2,-21,5,5,-13,3
CC(=O)c1ccc(-n2c(-c3cc(-c4ccco4)[nH]n3)n[nH]c2=S)cc1,-5,-12,-9,-5,-91,63*
COc1ccc(/C=C/C(=O)OCC(=O)NCCC2=CCCCC2)cc1S(=O)(=O)N1CCOCC1,0,-9,-5,-2,-20,3
Cc1ccc2oc(C(F)(F)C(F)F)cc(=O)c2c1,·,-13,34,10,88*,-13
COc1ccc(NC(=O)Nc2nnc(CC(=O)NCc3ccccc3)s2)cc1,0,7,-10,-1,91*,1
COc1ccc(/C(C)=N/NC(=O)Cn2nc([N+](=O)[O-])cc2C)cc1,·,-1,4,1,2,-10
O=C1Nc2ccccc2/C1=C/c1cccnc1,-3,-2,-10,-6,-22,-19
Cc1ccc(C(=O)CN(C(=O)c2ccc(Cl)c(Cl)c2)N2C(=O)C3C4C=CC(C4)C3C2=O)cc1 (centres undefined),-3,-4,0,-10,80*,·
Cc1nc(C(F)(F)F)ccc1C(=O)N1CCCCC1,·,-2,1,-3,-17,-11
SMILES,Mcl-1 Bim block,p47phox inh,14-3-3 Bad inh,eIF4E 4G PPI,Mcl1-Bid inh,Mcl1 Noxa PPI
O=C(NCCc1ccc2c(c1)OCO2)C1CCN(S(=O)(=O)c2ccc(Cl)cc2)CC1,0,-1,-2,3,-9,-2
Cc1c(Br)c(=O)oc2c(Br)c(O)c(O)cc12,8,1,8,2,-112,64*
COc1ccccc1C1C2=C(N=c3s/c(=C/c4cccc(OCC(=O)O)c4)c(=O)n31)c1ccccc1CC2 (centres undefined),-3,-45,-4,19,82*,107*
CC1CCCN(C(=O)c2cccc(S(=O)(=O)Nc3cc(C(F)(F)F)ccc3Cl)c2)C1 (centres undefined),17,-8,90*,6,27,13
N=C1/C(=C\c2ccc(-c3cc(Cl)cc(Cl)c3)o2)C(=O)N=C2SC=C(c3ccccc3)N12,-1,-32,-8,-6,-12,17
O=c1cc(-c2ccc(O)c(O)c2)oc2cc(O)cc(O)c12,·,-13,22,3,-65,66*
Cc1ccc(C(=O)OCc2nnc(-c3ccccc3)o2)o1,-4,17,10,1,-16,10
CCC/C(=N/NC(=O)c1ccccc1Cl)c1ccccc1,-2,-2,-13,5,-9,5
COc1cc(/C=N/NC(=O)c2ccc(CN3c4cccc5cccc(c45)S3(=O)=O)cc2)cc(OC)c1O,0,36*,92*,2,82*,72*
O=c1c2ccccc2c(/C=N/NS(=O)(=O)c2ccccc2)c(O)n1-c1ccccn1,3,-169,-3,-6,-45,30
Cc1cc(C)c(C)c(S(=O)(=O)N2CCN(CC(=O)NC(=O)NCc3ccccc3)CC2)c1C,61*,-7,9,0,-14,-7
CC(=O)N1C=Cc2c(c(C)c3c([nH]c4ccccc43)c2C)C1,·,77*,-6,4,-50,-3
Cc1ccccc1-n1sc2cc(F)ccc2c1=O,-4,102*,-29,52*,-91,16
Clc1ccc(/C=N/Nc2ncnc3nc[nH]c23)cc1,·,11,3,66*,11,25
O=C1/C(=C\c2ccc(O)cc2)SC(=S)N1/N=C/c1ccc(O)cc1,·,-130,15,0,24,79*
CC(=O)OCC1OC(n2ncc(=O)n(Cc3ccccc3)c2=O)C(OC(C)=O)C1OC(C)=O (centres undefined),0,1,-5,2,-8,18
Cc1ccc(N2CSC3=C(C#N)C(c4cccs4)CC(=O)N3C2)cc1 (centres undefined),-8,-13,4,1,-18,28
CC1(C)Cc2c(sc3[nH]c(=S)n(Cc4ccco4)c(=O)c23)CO1,-5,-12,5,-2,-9,30
O=S(=O)(Nc1ccncc1Cl)c1ccc2ccccc2c1,0,-5,72*,2,-17,-3
O=C(NCC1COc2ccccc2O1)C1CCN(S(=O)(=O)c2cccc3nsnc23)CC1 (centres undefined),-2,-4,85*,9,-6,14
CCc1cccc(NC(=S)N(CCOC)C(C)c2ccco2)c1 (centres undefined),·,-6,4,-3,-134,18
CC(=O)Nc1c(-c2ccccc2)nc2ncccn12,-6,4,10,33*,-18,-21
